Laboratory results reported in PubChem BioAssay (EPA / NIEHS).
“And” between values parts separate entries of the source, which are not always exact repeats. Equal entries are not always repeated. Where a structure was tested more than once in an assay, its records may differ in their call. The source made the active and inactive calls. Rule for the calls: active = hit-call score of the fitted dose curve at least 0.9, where 1 is the maximum; inactive = score below 0.9.

Legend:
Conditions in all cases: primary human HUVEC with PBMC; actives raise or lower the signal
[1] = read-out: Interleukin-1 alpha (IL1a), IL1A (gene 3552); experiment: BSK_LPS_IL1a: BioMAP Diversity Plus: LPS Assay for Interleukin-1 alpha (IL1a) Biomarker Activity (AID 2283080)
Method in brief: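 Primary human HUVEC and PBMC co-culture stimulated with LPS is dosed and harvested at 24 h. Both increases and decreases in ELISA-measured IL-1a are scored relative to DMSO.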

[2] = read-out: Monocyte Chemoattractant Protein-1 (MCP1), CCL2 (gene 6347); experiment: BSK_LPS_MCP1: BioMAP Diversity Plus: LPS Assay for Monocyte Chemoattractant Protein-1 (MCP1) Biomarker Activity (AID 2283081);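 for AC50: secreted MCP-1 protein quantified by ELISA in culture supernatant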
Method in brief: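 Values derive from bidirectional fitting against DMSO of ELISA-measured MCP-1 in a human primary endothelial and mononuclear cell co-culture, 24 h after chemical addition under LPS activation.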

[3] = BSK_LPS_PGE2: BioMAP Diversity Plus: LPS Assay for Prostaglandin E2 (PGE2) Biomarker Activity (AID 2283082);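 for AC50: secreted prostaglandin E2 measured by ELISA in LPS-stimulated co-culture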
Method in brief: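 ELISA read-out of PGE2 from human umbilical vein endothelial cells co-cultured with peripheral blood mononuclear cells under LPS, 24 h post-dose. Gain or loss of signal scored relative to DMSO baseline.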

[4] = read-out: Macrophage colony-stimulating factor (MCSF), CSF1 (gene 1435); experiment: BSK_LPS_MCSF: BioMAP Diversity Plus: LPS Assay for Macrophage colony-stimulating factor (MCSF) Biomarker Activity (AID 2283083)
Method in brief: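 Bidirectional fit versus DMSO of ELISA-measured M-CSF in co-cultured human umbilical vein endothelial cells and PBMC, sampled 24 h after dosing.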

[5] = read-out: Tissue Factor, F3 (gene 2152); experiment: BSK_LPS_TissueFactor: BioMAP Diversity Plus: LPS Assay for Tissue Factor Biomarker Activity (AID 2283084)
Method in brief: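 Read-out: CD142 ELISA, 24 h. System: LPS-driven human endothelial/PBMC co-culture. Analysis: up- or down-signal fitted against DMSO.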

[6] = read-out: Tumor necrosis factor (Homo sapiens) (UniProt P01375); experiment: BSK_LPS_TNFa: BioMAP Diversity Plus: LPS Assay for Tumour Necrosis Factor alpha (TNFa) Biomarker Activity (AID 2283085);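 for AC50: TNFa protein level quantified by ELISA in the co-culture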
Method in brief: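 HUVEC/PBMC co-culture, LPS-stimulated; 24 h post-dose; TNFa by ELISA; gain or loss of signal fitted bidirectionally vs DMSO baseline.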

[7] = read-out: Vascular cell adhesion molecule 1 (VCAM1), VCAM1 (gene 7412); experiment: BSK_LPS_VCAM1: BioMAP Diversity Plus: LPS Assay for Vascular cell adhesion molecule 1 (VCAM1) Biomarker Activity (AID 2283086)
Method in brief: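 ELISA read-out of VCAM-1 at 24 h post-dosing in an LPS-driven HUVEC/PBMC primary human co-culture; gain or loss of signal fitted bidirectionally against DMSO baseline. Cytotoxicity tracked in parallel cultures by SRB total-protein staining.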

CD38, CD38 (gene 952) = experiment: BSK_SAg_CD38: BioMAP Diversity Plus: SAg Assay for CD38 Biomarker Activity (AID 2283087)
Method in brief: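 Measures CD38 on a human endothelial/PBMC co-culture driven by SEB and TSST-1, 24 h after compound exposure, using ELISA with fluorescence detection; DMSO defines baseline for bidirectional curve fitting.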

CD40, CD40 (gene 958) = experiment: BSK_SAg_CD40: BioMAP Diversity Plus: SAg Assay for CD40 Biomarker Activity (AID 2283088)
Method in brief: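 Endpoint derived by fitting increases or decreases versus DMSO controls. CD40 is detected by fluorescence ELISA in a human vascular co-culture of endothelium and PBMC at 24 h.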

CD69, CD69 (gene 969) = experiment: BSK_SAg_CD69: BioMAP Diversity Plus: SAg Assay for CD69 Biomarker Activity (AID 2283089);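 for AC50: cell surface CD69 protein quantified by ELISA with fluorescence detection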
Method in brief: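 HUVEC co-cultured with PBMC were dosed with chemical, and CD69 was measured by ELISA with fluorescence read-out 24 h later. Bidirectional curve fitting used DMSO as negative control and activity baseline.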

Measured: AC50

Tumor necrosis factor (Homo sapiens), sequence (P01375 whole entry, looked up): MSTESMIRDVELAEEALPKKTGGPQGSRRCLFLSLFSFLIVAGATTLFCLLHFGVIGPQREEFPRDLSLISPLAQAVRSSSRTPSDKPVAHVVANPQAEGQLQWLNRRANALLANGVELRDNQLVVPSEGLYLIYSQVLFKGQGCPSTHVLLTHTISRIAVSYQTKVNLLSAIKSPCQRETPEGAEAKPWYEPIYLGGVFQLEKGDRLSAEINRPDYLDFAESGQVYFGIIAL

NCC(F)(F)C(F)(F)C(F)(F)C(F)(F)C(F)(F)C(F)(F)F
inactive: [1] | [2] | [3] | [4] | [5] | [6] | [7] | CD38, CD38 (gene 952) | CD40, CD40 (gene 958) | CD69, CD69 (gene 969)
active: [2] 19.9 µM

O=S(=O)(OCC(F)(F)F)C(F)(F)C(F)(F)C(F)(F)C(F)(F)F
inactive: [1] | [2] | [3] | [4] | [5] | [7] | CD38, CD38 (gene 952) | CD40, CD40 (gene 958) | CD69, CD69 (gene 969)
active: [1] 30 µM | [2] 20.6 µM | [5] 9.88 µM | [6] 43.7 µM and 16.3 µM

O=C(O)CCC(F)(F)C(F)(F)C(F)(F)C(F)(F)C(F)(F)C(F)(F)C(F)(F)F
inactive: all assays above

CO[Si](C)(CCC(F)(F)C(F)(F)C(F)(F)C(F)(F)C(F)(F)C(F)(F)F)OC
inactive: all assays above

O=C(Cl)C(F)(F)C(F)(F)C(F)(F)C(F)(F)C(F)(F)C(F)(F)C(F)(F)F
inactive: all assays above

O=C=NCc1cccc(CN=C=O)c1
inactive: all assays above

CCOC(C=C(C)CCC=C(C)C)OCC
inactive: [3] | [6] | CD38, CD38 (gene 952) | CD69, CD69 (gene 969)
active: [1] 32.9 µM | [2] 20 µM | [4] 33.1 µM | [5] 30.5 µM | [7] 31.7 µM | CD40, CD40 (gene 958) 3.97 µM

NC(=O)C(F)(F)C(F)(F)C(F)(F)C(F)F
inactive: all assays above

O=C1C=CC(=O)N1c1ccc(Cc2ccc(N3C(=O)C=CC3=O)cc2)cc1
active: [1] 8.38 µM | [2] 14.9 µM | [3] 5.34 µM | [4] 10 µM | [5] 5.57 µM | [6] 8.82 µM | [7] 11.1 µM | CD38, CD38 (gene 952) 5.71 µM | CD40, CD40 (gene 958) 12.1 µM | CD69, CD69 (gene 969) 6.1 µM

O=C(O)C(F)(F)C(F)(F)C(F)(F)OC(F)(F)F
inactive: all assays above

CCN(CC)c1ccc(N=Nc2ccccc2)cc1
inactive: [3] | [5] | [6] | [7]
active: [1] 34.4 µM | [2] 31.9 µM | [4] 20 µM | CD38, CD38 (gene 952) 27.5 µM | CD40, CD40 (gene 958) 14.2 µM | CD69, CD69 (gene 969) 14.3 µM

FC(F)(F)C(F)(F)C(F)(F)C(F)(F)C(F)(F)C(F)(F)C(F)(F)CCI
inactive: all assays above

O=C(F)C1(F)C(F)(F)C(F)(F)C(F)(F)C(F)(F)C1(F)F
inactive: all assays above

O=C=Nc1cccc2c(N=C=O)cccc12
inactive: all assays above

O=C(Cl)C(F)(F)C(F)(F)C(F)(F)C(F)(F)C(F)(F)C(F)(F)F
inactive: all assays above

Cc1ccc(O)c(-n2nc3ccccc3n2)c1
active: [6] 1.8 µM
inactive: all other assays above

NCC(F)(F)C(F)(F)C(F)(F)C(F)(F)C(F)(F)C(F)(F)C(F)(F)C(F)(F)F
inactive: all assays above
